Assay results taken from PubChem BioAssay AID651812 (National Center for Advancing Translational Sciences (NCATS), 2012).
In all, about 2,100 compounds went through this assay and about 650 (31%) were called active. Inconclusive results (about 16%) are left out. Calls come from the whole dose curve; as a rule, active = well fitted inhibition curve with a large enough effect; inconclusive = small, poorly fitted or top-dose-only effect; inactive = flat fitted curve, though single readings scatter. The list shows a part of the results.

Experiment: qHTS for inhibitors of Vif-A3G interactions: Cherry picks; note: nearly all actives have a fitted effect of over 80% in size; for activity, negative = fluorescence increase: % of control where 0% means no effect
Settings: HeLa A3G-eYFP + Vif (tagged APOBEC3G with the HIV-1 protein that degrades it), 24 h; Potency: eYFP fluorescence increase; series mostly up to 36.9 µM; activity, negative = fluorescence increase: at the top concentration
In short: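 Cherry-picked compounds tested at several concentrations on A3G-eYFP/Vif HeLa cells for 24 hours; loss of Vif-driven degradation read as eYFP fluorescence by cytometric plate imaging, 488 nm excitation, 500-530 nm emission.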
Potency is the fitted concentration of half-maximal effect.

Structure (SMILES)	activity, negative = fluorescence increase	Potency
CCOC(=O)c1cc(-c2ccccc2C)n(CC2CC(c3ccc(OC)cc3)=NO2)n1 (stereo not drawn)	-4.85% (inactive)	–
C=C(C)CNC(=S)NNC(=O)c1ccco1	-0.874% (inactive)	–
CS(=O)(=O)Nc1cccc(C2=NN(S(C)(=O)=O)C(c3ccc4c(c3)OCO4)C2)c1 (stereo not drawn)	-7.77% (inactive)	–
COc1ccc(-c2cnnc(N/N=C/c3ccc(O)c(OC)c3)n2)cc1	-16.7% (inactive)	–
COc1ccccc1NC(=O)c1oc2ccccc2c1NC(=O)c1cccc(OC)c1OC	-11.2% [at 46.1 µM] (inactive)	–
O=[N+]([O-])c1ccccc1C1Nc2cccc3cccc(c23)N1	9.33% [at 46.1 µM] (inactive)	–
NNC(=O)c1oc2nc(-c3ccccc3)cc(-c3ccco3)c2c1N	–	20.6 µM (active)
COc1ccc(Cn2c(=O)cc(N)n(-c3ccccc3C)c2=O)cc1	-10.8% (inactive)	–
COc1ccc(N2C(=O)NC3CC2(C)Oc2ccccc23)cc1OC (stereo not drawn)	-7.13% (inactive)	–
Cc1cccc(NC(=O)/C=C/c2ccc([N+](=O)[O-])s2)c1	–	4.11 µM (active)
O=C1Nc2ccc(Br)cc2C12NNc1ccccc1O2 (stereo not drawn)	–	17.7 µM (active)
CCS(=O)(=O)N1N=C(c2cccc(NS(C)(=O)=O)c2)CC1c1ccc(C)cc1 (stereo not drawn)	–	18.4 µM (active)
Fc1ccc(COc2ccc3ccccc3c2CNc2nn[nH]n2)cc1	-6.32% (inactive)	–
N#CC1=C(N)Oc2cc(N)ccc2C1C1CC=CCC1 (stereo not drawn)	-0.128% (inactive)	–
Cc1cc(C)nc(-n2nc(C)cc2NC(=O)c2ccc(F)cc2F)n1	4.33% [at 46.1 µM] (inactive)	–
COc1cc(C=C2CCCC(=Cc3ccc(OCC4CO4)c(OC)c3)C2=O)ccc1OCC1CO1 (stereo not drawn)	-3.47% (inactive)	–
O=C(NC(=S)N1CCc2ccccc21)c1ccco1	6.64% [at 46.1 µM] (inactive)	–
Cn1cc(/C=C/c2ccc3ccccc3n2)c2ccccc21	–	20.6 µM (active)
COc1cccc(/C=N/NC(=O)c2[nH]nc3c2CCc2ccccc2-3)c1	-3.68% (inactive)	–
O=C1c2cccc3c(N4CCCCC4)ccc(c23)C(=O)N1c1ccccc1O	–	1.3 µM (active)
COc1cccc(OCc2nc3ncc(Br)cc3[nH]2)c1	-5.34% (inactive)	–

Structure (SMILES)	activity, negative = fluorescence increase	Potency
COc1cc(/C=N/Nc2ccc(Cl)nn2)cc(OC)c1O	-0.889% (inactive)	–
CCOc1ncccc1C(=O)OCc1ccc(C(=O)OC)cc1	-9.97% (inactive)	–
CN(C)c1ccc(/C=C/c2ccnc3ccc(Br)cc23)cc1	–	2.59 µM (active)
C/C(=N\Nc1nccnc1Cl)c1ccc(Cl)c(Cl)c1	-2.4% [at 46.1 µM] (inactive)	–
COc1ccc(-c2cnc3c(NC=O)cc(-c4ccoc4)cn23)cc1OC	-15.1% (inactive)	–
COc1cc(/C=C2\SC(=S)N(NC(=O)c3ccccc3O)C2=O)ccc1O	–	23.1 µM (active)
CCSC1=N/C(=C\C=C2/Oc3ccccc3N2CC)C(=O)S1	–	14.6 µM (active)
Clc1ccccc1Cn1c(/C=C/c2ccco2)nc2ccccc21	-3.73% (inactive)	–
CCS(=O)(=O)N1CCc2cc(C(=O)N3CCN(c4cccc(C(F)(F)F)c4)CC3)ccc21	1.28% [at 46.1 µM] (inactive)	–
N#CC1=C(S)N(c2ccc(F)cc2)C2(CCCCC2)NC1=O	-2.54% [at 46.1 µM] (inactive)	–
CC[n+]1c(C=C2C=C(C)OC(C)=C2)sc2ccccc21	–	8.2 µM (active)
Cc1cccc(N=C2NC(=O)/C(=C/c3cccn3C)S2)c1	0.0988% (inactive)	–
COc1ccccc1N1C(=O)C(Cl)=C(Nc2ccccc2O)C1=O	–	16.4 µM (active)
Cc1ccc(C)c(C2NC(=O)c3ccccc3N2)c1 (stereo not drawn)	-8.21% (inactive)	–
CCOC(=O)c1ccc(N=Nc2c(C)c(C#N)c(O)[nH]c2=O)cc1	-10.2% [at 46.1 µM] (inactive)	–
Cc1cc(/C=C2\SC(=S)N(C)C2=O)c(C)n1-c1ccc(O)cc1	–	20.6 µM (active)
Cc1ccc(NC(=S)N=Nc2c(O)n(C)c3ccc(S(=O)(=O)N4CCOCC4)cc23)cc1	3.95% [at 46.1 µM] (inactive)	–
N#C/C(=C/c1ccc(N2CCCCC2)o1)c1cccc(F)c1	–	8.2 µM (active)
COc1ccc(NS(=O)(=O)c2cc(NC(=O)c3ccc(=O)[nH]c3)ccc2N2CCCC2)cc1	-9.79% (inactive)	–
COc1ccc(C(=O)NC2CCCc3ccccc32)cc1[N+](=O)[O-] (stereo not drawn)	1.3% (inactive)	–
CCCCN1C(=O)c2cccc3cc(O)cc(c23)C1=O	–	16.4 µM (active)

Structure (SMILES)	activity, negative = fluorescence increase	Potency
COc1ccccc1OCC(=O)N/N=C/C=C/c1ccc([N+](=O)[O-])o1	–	16.4 µM (active)
COc1cc(C(=O)NCCOc2cc(C)cc(C)c2)cc(OC)c1OC	-7.09% (inactive)	–
O=C(Nc1ccc(Cl)cc1)Nc1ccon1	-6.36% (inactive)	–
CN(C)c1ccc(/C=C/c2ccnc3ccccc23)cc1N	-16% [at 46.1 µM] (inactive)	–
CN(C)c1ccc(/C=C(\C#N)c2nc3ccccc3c(=O)[nH]2)cc1	–	0.58 µM (active)
Cc1ccccc1NC(=O)CSC1=C(C#N)C(c2ccsc2)CC(=O)N1 (stereo not drawn)	-3.24% (inactive)	–
COc1ccc2nc(SCC(=O)Nc3ccc4sc(C)nc4c3)c(C#N)cc2c1	–	20.6 µM (active)
Cc1cccc(C)c1OCCNC(=O)C(=O)NCc1ccco1	2.6% (inactive)	–
CSc1nsc(/C=C/Nc2ccc(F)cc2)c1C#N	4.62% [at 46.1 µM] (inactive)	–
O=S(=O)(Nc1nc2ccccc2nc1N1CCN(c2ccccc2)CC1)c1ccc(F)cc1	-15.1% [at 46.1 µM] (inactive)	–
O=[N+]([O-])c1ccc(N/N=C/c2sc(N3CCOCC3)nc2-c2ccccc2)c(S(=O)(=O)Nc2ccccc2Cl)c1	–	11.6 µM (active)
Cn1c(=O)[nH]c(=O)c2c1nc(Br)n2Cc1cccc(Br)c1	-5.77% (inactive)	–
CCC(C)Sc1ccc(-c2nc3cc(C)ccn3c2NC2CCCCC2)cc1 (stereo not drawn)	-1.53% [at 46.1 µM] (inactive)	–
CCCNC(=O)c1ccccc1NC(=O)c1ccc2c(c1)NC(=O)C(C)S2 (stereo not drawn)	-10.8% (inactive)	–
CCOc1ccc(-n2nnnc2SCC(=O)c2ccccc2)cc1	-0.934% (inactive)	–
COc1ccc(N=c2oc3ccc(OC)cc3cc2-c2nc3ccccc3[nH]2)cc1	-6.38% (inactive)	–
CCc1ccc(/C=N/NC(=O)c2cc(-c3ccncc3)nc3ccccc23)s1	-2.61% (inactive)	–
CCc1nnc(NC(=O)CSc2nnc(-c3ccccc3O)n2-c2ccc(C)cc2C)s1	-6.03% (inactive)	–
CCc1ccc(NC(=O)/C(C#N)=C/c2cc3ccc(C)cc3nc2N2CCOCC2)cc1	–	14.6 µM (active)
CN1CCCc2cc(/C=C/c3ccnc4ccccc34)ccc21	–	5.17 µM (active)
CCSC1=NSC2=NC(=O)/C(=C\c3coc4ccccc4c3=O)C(=N)N12	–	23.1 µM (active)
